From the supplement of paper PMC6555819

Key:
Assay in all cases: PBM binding z-score (relative to random genomic background probes); higher = stronger binding; sequences stand for … in GC…GCGATTGACAGCGTAGAATGAAGG
[1] = tested on: FXR:RXRa (NR concentration 270 nM, RXRa partner concentration 90 nM)
Outline: (§1)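 Binding z-scores were set against random background probes. The data came from custom Agilent 4×180K protein-binding microarrays carrying double-stranded probes with 34-nt variable regions, incubated 1 h with ligand-free nuclear receptor dimers. Partner-specific antibodies detected binding, and scanned fluorescence was regression-normalized.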

[2] = tested on: LXRa:RXRa (NR concentration 270 nM, RXRa partner concentration 90 nM)
Outline: as §1

[3] = tested on: LXRa homodimer (NR concentration 270 nM)
Outline: as §1

[4] = tested on: LXRb:RXRa (NR concentration 270 nM, RXRa partner concentration 90 nM)
Outline: as §1

[5] = tested on: LXRb homodimer (NR concentration 270 nM)
Outline: as §1

[6] = tested on: PPARa:RXRa (NR concentration 270 nM, RXRa partner concentration 90 nM)
Outline: as §1

[7] = tested on: PPARg:RXRa (NR concentration 180 nM, RXRa partner concentration 90 nM)
Outline: as §1

[8] = tested on: PPARg:RXRa 270nM:90nM, anti-RXR (NR concentration 270 nM, RXRa partner concentration 90 nM)
Outline: as §1

[9] = tested on: PPARg:RXRa 30nM:10nM, anti-RXR (NR concentration 30 nM, RXRa partner concentration 10 nM)
Outline: as §1

[10] = tested on: PPARg:RXRa 90nM:30nM, anti-RXR (NR concentration 90 nM, RXRa partner concentration 30 nM)
Outline: as §1

[11] = tested on: PPARg:RXRa DBDmut IVT, anti-RXR (DBD mutation: RXRa K156A/R161A, NR concentration 270 nM, RXRa partner concentration 90 nM)
Outline: as §1

[12] = tested on: PPARg:RXRa IVT, anti-PPARg (NR concentration 270 nM, RXRa partner concentration 90 nM)
Outline: as §1

[13] = tested on: PPARg DBDmut:RXRa IVT, anti-PPARg (DBD mutation: PPARg1 K132A/R137A, NR concentration 270 nM, RXRa partner concentration 90 nM)
Outline: as §1

[14] = tested on: PPARg DBDmut IVT, anti-PPARg (DBD mutation: PPARg1 K132A/R137A, NR concentration 270 nM)
Outline: as §1

[15] = tested on: PPARg homodimer (NR concentration 180 nM)
Outline: as §1

[16] = tested on: PXR:RXRa (NR concentration 270 nM, RXRa partner concentration 90 nM)
Outline: as §1

[17] = tested on: PXR homodimer (NR concentration 270 nM)
Outline: as §1

[18] = tested on: RARa:RXR (NR concentration 270 nM, RXRa partner concentration 90 nM)
Outline: as §1

[19] = tested on: RARa homodimer (NR concentration 270 nM)
Outline: as §1

[20] = tested on: RARb:RXRa (NR concentration 270 nM, RXRa partner concentration 90 nM)
Outline: as §1

Row | Sequence | PBM binding z-score [1] | PBM binding z-score [2] | PBM binding z-score [3] | PBM binding z-score [4] | PBM binding z-score [5] | PBM binding z-score [6] | PBM binding z-score [7] | PBM binding z-score [8] | PBM binding z-score [9] | PBM binding z-score [10] | PBM binding z-score [11] | PBM binding z-score [12] | PBM binding z-score [13] | PBM binding z-score [14] | PBM binding z-score [15] | PBM binding z-score [16] | PBM binding z-score [17] | PBM binding z-score [18] | PBM binding z-score [19] | PBM binding z-score [20]
1 | CCTGCTAGGTCAATGGTCAGCTAGAGCAGCTCGC | 2.73 | 1.95 | -0.206 | 1.03 | -0.0711 | 3.04 | 4.26 | 5.05 | 2.14 | 4.51 | 4.03 | 3.86 | -0.82 | -0.691 | 1.03 | 0.552 | -0.638 | 1.5 | -0.363 | 3.71
2 | ATCTCTAGGGAAAGTTCAGTGAAAGATCGATAGA | 0.806 | 1.28 | 0.993 | 0.942 | 0.681 | 1.42 | 0.591 | 1.84 | 0.725 | 1.51 | 0.291 | 0.739 | 0.561 | 0.968 | 1.06 | 1.52 | 1.46 | 1.38 | 1.07 | 2.61
3 | ATCTCTAGGTAACACTCAGTTCAGTGAAGAACGC | 0.92 | 1.1 | 0.849 | 0.889 | 1.26 | 1.07 | 0.692 | 0.736 | 0.527 | 0.515 | 3.97 | 2.95 | 1.8 | 2.07 | 1.13 | 1.94 | 2.42 | 1.13 | 1.39 | 1.06
4 | CTCGAAAGGTCGGTTGTGGTGAGTATACGGATAA | 2.01 | 1.54 | 0.263 | 1.67 | 0.416 | 2.29 | 0.242 | 0.949 | -0.0875 | 0.394 | 0.261 | 0.611 | -0.0487 | 0.467 | 1.3 | 1.13 | 0.427 | 1.81 | 1.01 | 3.03
5 | AGACTGAGGTTATTAAGATCAGGGAATTGCGGTC | 1.39 | 1.31 | 0.0697 | 1.16 | -0.265 | 2.03 | 0.624 | 0.982 | 0.0377 | 0.409 | 0.46 | 0.765 | 0.238 | -0.249 | 0.438 | 1.08 | 0.427 | 1.52 | 0.126 | 1.4
6 | AGTCAAAGTACAGGACGAGGTAACGTAAAGCACG | 0.0471 | -0.247 | 0.0589 | -0.158 | -0.441 | -0.0272 | 0.99 | 0.138 | 0.254 | 0.0519 | -0.428 | 0.795 | 0.576 | 0.384 | 0.381 | -0.161 | 0.4 | 0.278 | -0.0608 | 0.641
7 | ATCGAAAGGTTGAAGGTGAGTATACCCACCCGAA | 0.788 | 1.06 | -0.269 | 0.741 | 0.0854 | 2.36 | 1.68 | 1.92 | 0.761 | 1.52 | -0.526 | 0.764 | 0.619 | 0.928 | 0.699 | 1.06 | -0.0881 | 1.79 | 0.177 | 1.66
